Measured values: PubChem BioAssay AID1159580 (chemical genetic matrix, 2015)
Where “and” joins values, the source holds several entries; their conditions need not be identical. Identical values can stand only once. Out of some 5,500 compounds screened, about 2,000 (36%) were called active. About 18% were inconclusive and are not listed. The list shows a part of the results. Unmarked numbers belong to inactive results. Rule as the data show it: active = normalized growth mostly below about 0.91 (no sharp cut-off); inconclusive = no clear call, values can overlap the other calls; inactive = mostly above about 0.92.

Test: chemical genetic growth profiling, strain panel (AID 1159580);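 also: tested at 20 µM; growth read once vehicle control cultures reached saturation at 30 °C; 1 = growth at the plate median or of vehicle wells; lower values mean less growth of the strain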
Details: S. cerevisiae deletion strains, growth OD

`COc1c(N2CCNC(C)C2)c(F)cc2c(=O)c(C(=O)O)cn(C3CC3)c12` (stereo unspecified) gave a normalized growth (locus YAL013W, strain DEP1, active compounds read low) of 0.984, a normalized growth (locus YAL021C, strain ccr4, active compounds read low) of 0.972 and a normalized growth (locus YAL026C, strain drs2, active compounds read low) of 0.955. It also gave a normalized growth (locus YAL030W, strain snc1, active compounds read low) of 0.985, a normalized growth (locus YBL061C, strain skt5, active compounds read low) of 0.992 and a normalized growth (locus YBR009C, strain hhf1, active compounds read low) of 0.968. It also gave a normalized growth (locus YBR021W, strain FUR4, active compounds read low) of 0.951, a normalized growth (locus YBR023C, strain chs3, active compounds read low) of 0.982 and a normalized growth (locus YBR171W, strain sec66, active compounds read low) of 0.985. The normalized growth (locus YBR229C, strain ROT2, active compounds read low) was 1.01, the normalized growth (locus YBR231C, strain swc5, active compounds read low) was 0.985 and the normalized growth (locus YBR279W, strain paf1, active compounds read low) was 0.986. The normalized growth (locus YCL011C, strain gbp2, active compounds read low) was 0.966, the normalized growth (locus YCL016C, strain dcc1, active compounds read low) was 0.899 (active) and the normalized growth (locus YCL029C, strain bik1, active compounds read low) was 1.01. For the same compound, the normalized growth (locus YCL061C, strain MRC1, active compounds read low) was 0.957, the normalized growth (locus YCL069W, strain vba3, active compounds read low) was 0.994 and the normalized growth (locus YCR088W, strain abp1, active compounds read low) was 0.973. The normalized growth (locus YDL005C, strain med2, active compounds read low) was 0.998, the normalized growth (locus YDL035C, strain GPR1, active compounds read low) was 1 and the normalized growth (locus YDL040C, strain nat1, active compounds read low) was 0.984. For the same compound, the normalized growth (locus YDL074C, strain BRE1, active compounds read low) was 0.965, the normalized growth (locus YDL101C, strain DUN1, active compounds read low) was 1.01 and the normalized growth (locus YDL134C, strain PPH21, active compounds read low) was 1.02. It also gave a normalized growth (locus YDL185W, strain tfp1, active compounds read low) of 1.01, a normalized growth (locus YDL192W, strain arf1, active compounds read low) of 1.02 and a normalized growth (locus YDR001C, strain nth1, active compounds read low) of 0.976. The normalized growth (locus YDR069C, strain doa4, active compounds read low) was 0.99, the normalized growth (locus YDR101C, strain arx1, active compounds read low) was 0.993 and the normalized growth (locus YDR137W, strain rgp1, active compounds read low) was 0.883. The normalized growth (locus YDR150W, strain NUM1, active compounds read low) was 1.02, the normalized growth (locus YDR159W, strain sac3, active compounds read low) was 0.867 and the normalized growth (locus YDR162C, strain NBP2, active compounds read low) was 1.01. The normalized growth (locus YDR195W, strain ref2) was 1, the normalized growth (locus YDR297W, strain sur2, active compounds read low) was 0.982 and the normalized growth (locus YDR318W, strain mcm21, active compounds read low) was 1. It also gave a normalized growth (locus YDR334W, strain swr1, active compounds read low) of 0.981, a normalized growth (locus YDR335W, strain msn5, active compounds read low) of 0.972 and a normalized growth (locus YDR388W, active compounds read low) of 0.993. It also gave a normalized growth (locus YDR392W, strain spt3, active compounds read low) of 0.797, a normalized growth (locus YDR502C, strain sam2, active compounds read low) of 0.996 and a normalized growth (locus YEL003W, strain gim4, active compounds read low) of 0.969. The normalized growth (locus YEL037C, strain rad23, active compounds read low) was 0.981, the normalized growth (locus YEL061C, strain CIN8 (second series), active compounds read low) was 0.979 and the normalized growth (locus YEL061C, strain CIN8, active compounds read low) was 1.01. The normalized growth (locus YER015W, strain faa2, active compounds read low) was 0.968, the normalized growth (locus YER016W, strain bim1, active compounds read low) was 0.985 and the normalized growth (locus YER110C, active compounds read low) was 1.01. For the same compound, the normalized growth (locus YER111C, strain swi4, active compounds read low) was 0.997, the normalized growth (locus YER155C, strain BEM2 (second series), active compounds read low) was 0.976 and the normalized growth (locus YER155C, strain BEM2, active compounds read low) was 1.01. It also gave a normalized growth (locus YER167W, strain BCK2, active compounds read low) of 0.997, a normalized growth (locus YFR010W, strain ubp6, active compounds read low) of 0.993 and a normalized growth (locus YGL078C, strain dbp3, active compounds read low) of 0.995. For the same compound, the normalized growth (locus YGL086W, strain mad1, active compounds read low) was 0.997, the normalized growth (locus YGL167C, strain pmr1, active compounds read low) was 1 and the normalized growth (locus YGL173C, strain kem1, active compounds read low) was 0.983. For the same compound, the normalized growth (locus YGL227W, strain vid30, active compounds read low) was 0.978, the normalized growth (locus YGL240W, strain doc1, active compounds read low) was 0.973 and the normalized growth (locus YGL248W, strain PDE1, active compounds read low) was 1.01. The normalized growth (locus YGL253W, strain hxk2, active compounds read low) was 0.989, the normalized growth (locus YGR078C, strain PAC10, active compounds read low) was 1.01 and the normalized growth (locus YGR135W, strain pre9, active compounds read low) was 0.989. For the same compound, the normalized growth (locus YGR229C, strain SMI1, active compounds read low) was 0.886, the normalized growth (locus YGR252W, strain gcn5, active compounds read low) was 0.978 and the normalized growth (locus YHR013C, strain ard1, active compounds read low) was 0.919. The normalized growth (locus YHR027C, strain rpn1, active compounds read low) was 0.984, the normalized growth (locus YHR030C, strain SLT2, active compounds read low) was 1 and 0.99 and the normalized growth (locus YHR079C, strain IRE1 (second series), active compounds read low) was 1. For the same compound, the normalized growth (locus YHR079C, strain IRE1, active compounds read low) was 1.02, the normalized growth (locus YHR094C, strain hxt1, active compounds read low) was 0.992 and the normalized growth (locus YHR129C, strain ARP1, active compounds read low) was 1. For the same compound, the normalized growth (locus YHR142W, strain chs7, active compounds read low) was 0.954, the normalized growth (locus YHR200W, strain rpn10, active compounds read low) was 0.991 and the normalized growth (locus YIL066C, strain RNR3, active compounds read low) was 1.02. It also gave a normalized growth (locus YIL073C, strain SPO22, active compounds read low) of 0.967, a normalized growth (locus YIL125W, strain kgd1, active compounds read low) of 1 and a normalized growth (locus YIR030C, strain dcg1, active compounds read low) of 0.997. For the same compound, the normalized growth (locus YJL092W, strain hpr5, active compounds read low) was 0.961, the normalized growth (locus YJL095W, strain BCK1 (second series), active compounds read low) was 1 and the normalized growth (locus YJL095W, strain BCK1, active compounds read low) was 0.936 and 1.02. For the same compound, the normalized growth (locus YJL115W, strain asf1, active compounds read low) was 0.948, the normalized growth (locus YJL129C, strain trk1, active compounds read low) was 0.96 and the normalized growth (locus YJL134W, strain LCB3, active compounds read low) was 1.01. The normalized growth (locus YJL154C, strain vps35, active compounds read low) was 0.993, the normalized growth (locus YJL164C, strain tpk1, active compounds read low) was 0.969 and the normalized growth (locus YJL166W, strain qcr8, active compounds read low) was 1. For the same compound, the normalized growth (locus YJL168C, strain set2, active compounds read low) was 1, the normalized growth (locus YJL187C, strain SWE1 (second series), active compounds read low) was 1.02 and the normalized growth (locus YJR043C, strain POL32, active compounds read low) was 0.911. For the same compound, the normalized growth (locus YJR066W, strain TOR1, active compounds read low) was 0.94.
